Test results published in PubChem BioAssay AID893 (National Center for Advancing Translational Sciences (NCATS), 2007).
Out of some 75,000 compounds screened, about 5,700 (7.6%) were called active. Inconclusive results (about 7%) are left out. Calls follow the shape of the dose curve; as a rule, active = well fitted inhibition curve with a large enough effect; inconclusive = small, poorly fitted or top-dose-only effect; inactive = no such curve, though single readings can be large or run the other way. What follows is part of a selection rich in actives, with near analogues and random picks from the rest.

Biological target: 3-hydroxyacyl-CoA dehydrogenase type-2 (Homo sapiens) (UniProt Q99714)
Test: qHTS Assay for Inhibitors of HSD17B4, hydroxysteroid (17-beta) dehydrogenase 4;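 also: the protocol describes HADH2 (HSD17B10) and not the HSD17B4 of the title; nearly all actives have a fitted effect of over 70% in size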
Details: recombinant HSD17B10, NADH fluorescence kinetic; series mostly up to 57.1 µM
Procedure, shortened: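 Enzyme plus compound, 15 min room temperature; substrate mix added (NAD+ 1 mM, beta-hydroxybutyryl-CoA 90 uM final); plates read kinetically for NADH fluorescence. HADH2 was His-tagged, E. coli-derived, 20 nM.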
% is scaled to controls: 0 for no effect and ±100 for the full control effect; potency is read from the fitted curve at half-maximal effect.

Potency, active:
COC(=O)c1c(NC(=O)c2cccs2)sc2c1CCCC2 31.6 µM
Cn1nc(-c2ccc(Cl)cc2)c2cc(C(=O)NCc3ccco3)sc21 31.6 µM
Oc1ccc(O)c2c(O)cccc12 12.6 µM
Cc1cc(C)c2nc(N3CCCC3)c(C#N)cc2c1 31.6 µM
COC(=O)C1=CN(C)C=C(C(=O)OC)C1c1ccc(Cl)cc1Cl 31.6 µM
COc1ccc(CC(=O)Nc2ccc(-c3nnc(-c4ccc(C)cc4)o3)cc2)cc1 2.51 µM
Cn1c(=O)c2c(nc(NCCc3ccccc3)n2Cc2ccccc2)n(C)c1=O 31.6 µM
CCN1CCN(Cc2nc3c(c(=O)n(C)c(=O)n3C)n2CC(=O)c2ccccc2)CC1 25.1 µM
CN1C(=O)c2ccc(NC(=O)c3c(F)c(F)c(F)c(F)c3F)cc2C1=O 12.6 µM
CC(C)Cn1c(N)c(C(=O)NCc2cccs2)c2nc3ccccc3nc21 15.8 µM
Cn1cccc1C(=O)NC(=O)COC(=O)Cc1coc2ccc3ccccc3c12 31.6 µM
COc1ccc2[nH]c3c(=O)n(Cc4ccco4)cnc3c2c1 3.16 µM
Cc1ccc2c(CSc3nncs3)cc(=O)oc2c1 12.6 µM
c1ccc(-c2cn3cccnc3n2)cc1 25.1 µM
Cc1ccc(Cn2c(NC(=O)c3ccco3)nc3ccccc32)cc1 15.8 µM
C[C@]12C=CC(=O)C=C1CC[C@@H]1[C@@H]2C(=O)C[C@@]2(C)[C@H]1CC[C@]2(O)C(=O)CO 15.8 µM
CC(=O)N1CCC(C(=O)Nc2nc(-c3ccccc3)ns2)CC1 10 µM
COC(=O)C(C)Sc1ccc2nnc(-c3cccc(F)c3)n2n1 (stereo not given) 25.1 µM
O=C(CSC1=Nc2ccccc2C2=NC(c3ccccc3)C(=O)N12)NCC1CCCO1 (stereo not given) 31.6 µM
CCOC(=O)c1[nH]c2ccc(OC)cc2c1NC(=O)N1CCOCC1 25.1 µM
CCOC(=O)CCc1c(C)c2ccc(OCc3nn[nH]n3)c(C)c2oc1=O 31.6 µM
COc1ccc(S(=O)(=O)N2CCN(C(=O)c3cccs3)CC2)cc1OC 3.98 µM

Potency, inactive:
Nc1nonc1-c1nc2ccccc2n1CCC(=O)O
COC(=O)c1ccccc1NC(=O)c1cncc(Br)c1
COc1ccccc1CCn1c(=O)c(-c2cn(C)c3ccccc23)nc2cncnc21
COc1ccc(-c2oc3cc(OC)ccc3c2C(=O)c2ccc(C#N)cc2)cc1
O=C(O)Cc1ccc(NC(=O)c2cccs2)cc1
O=C(c1cc(C(F)(F)F)cc(C(F)(F)F)c1)N1CCC2(CC1)CN(c1ccncc1)C2
CCOc1ccccc1NC(=O)c1cc(S(=O)(=O)N2CCC3(CC2)OCCO3)ccc1F
O=C(O)CN(Cc1ccco1)S(=O)(=O)c1ccc(F)cc1
C/C=C/C=C/C(=O)O
CCOC(=O)C1C(=O)NC(N2CCN(c3ccccc3)CC2)=NC1c1ccco1 (stereo not given)
O=C(c1cn(-c2ccccc2)nc1-c1cccnc1)N1CCCCC1
Cc1c(CN2CCC(C)CC2)c(=O)n(-c2ccccc2)n1C
CCOc1ccc(C(=O)N(Cc2ccc(N(C)C)cc2)C2CCS(=O)(=O)C2)cc1 (stereo not given)
COCCN(CC(=O)Nc1ccccc1C)S(=O)(=O)c1ccc(S(=O)(=O)N2CCCC2)cc1
COc1ccc(-c2cc(C(F)(F)F)n3nc(C(=O)N4CCOCC4)c(Cl)c3n2)cc1
Cc1ccccc1NC(=O)c1ccccc1
c1ccc(Nc2nc(-c3ccncc3)cs2)nc1
CCOC(=O)c1cc2cc(C)ccc2[nH]1
CC1(C)CC(=O)C(C=NCc2cccnc2)=C(O)C1
COc1ccc(C(CC(=O)O)NC(=O)Cc2ccccc2)cc1 (stereo not given)
O=S1(=O)CCN2C(=N1)SC1=C2CCN(Cc2ccccc2)C1
O=C(NCc1ccco1)c1nc2ncccn2n1
Cc1ccc(C(=O)COc2cccc(NC(=O)c3ccco3)c2)cc1
CCOC(=O)Cn1c(CN(Cc2ccccc2)Cc2ccccc2)nc2c1c(=O)[nH]c(=O)n2C
COCCCNC(=O)c1ccc2c(c1)ncn2-c1ccccc1OC
CCCN1C(=O)C(NC(C)=O)c2cc(OC)ccc21 (stereo not given)
COc1ccc(NC(=O)c2ccc(OC)cc2)cc1
Cc1nn(CC(=O)Nc2ccc3c(c2)nc(CN2CCCCC2)n3C)c(=O)c2ccccc12
Cc1cc(C)cc(N)c1
O=C1c2cccc3cccc(c23)N1CN1CCN(c2ccccn2)CC1
O=C(CCn1c(=S)[nH]c2ccccc2c1=O)NCCCN1CCCC1=O
CN1CCN(c2cc(=O)n(-c3ccc(Cl)cc3)c(=O)[nH]2)CC1
CCCC(C(=O)NCc1ccco1)N(C(=O)CNS(=O)(=O)c1ccccc1)C1CCCC1 (stereo not given)
CCCC(Cl)CCCC(Cl)CCC(Cl)CCC(Cl)CCC(Cl)CCCC(Cl)CCC (stereo not given)
CCOc1ccc2nc(N3CCCN(C(=O)Nc4ccccc4C)CC3)c(C#N)cc2c1
COCC(=O)N1CCC2(CCCN(c3ccccc3)C2)CC1
O=C(Nc1cccc(F)c1)N1CC2(CCN(C(=O)c3cnccn3)CC2)C1
CCCCNc1nc2c(c(=O)[nH]c(=O)n2C)n1CCOc1ccccc1
Cc1nnc(SCC(=O)Nn2cnnc2)s1
Cc1nc2cc(S(=O)(=O)C(F)(F)F)ccc2s1
CC(NC(=O)c1ccc(Cl)cc1)C(=O)N1CCCCC1 (stereo not given)
O=c1cnc2cnc(Nc3ccccc3)nc2n1Cc1ccc(F)cc1
COc1ccc(OC)c([C@H](O)CNC(=O)CN)c1
CNc1cc(-c2c(C)noc2C)ncn1
Cc1oc2nc(SCC(=O)NCc3cccnc3)nc(N)c2c1C
Cc1c(C(=O)OCc2cc(=O)n3cc(Br)ccc3n2)oc2ccccc12
O=C(c1ccc(F)cc1)C1CCN(CCCCc2ccccc2)CC1
CC(C)OC(=O)CN1C(=O)c2ccccc2C1=O
O=C(NCCCN1CCN(C2CCCCC2)CC1)Nc1ccccc1C(F)(F)F
CN1CCN(Cc2nc3c(c(=O)n(C)c(=O)n3C)n2Cc2cccc3ccccc23)CC1
CC(C)CO
COC(=O)c1ccc2c(=O)n(CC3CCCO3)c(=S)[nH]c2c1 (stereo not given)
CC1(C)OC2CC(=O)OC[C@@]23C1CC(=O)[C@]1(C)C3CC[C@@]2(C)C(c3ccoc3)OC(=O)C3O[C@@]321 (stereo not given in full)
COC(=O)[C@@]1(Cc2ccc(OC)cc2)[C@H]2c3cc(C(=O)N4CCCC4)n(Cc4ccc(C(F)(F)F)nc4)c3C[C@H]2CN1C(=O)c1ccccc1
O=c1c2cc3c(=O)n(CC4CCCO4)c(=O)c3cc2c(=O)n1CC1CCCO1 (stereo not given)
O=C(O)CCC(=O)N(Cc1ccco1)c1nc(-c2ccccc2)cs1
CCCN1[C@H](C(=O)OC)C[C@@]2(O)[C@@H](O)[C@@H](O)[C@@H](O)C[C@@H]12
C=C[C@](C)(O)CCC1C(=C)CCC2[C@@](C)(CO)CCC[C@@]12C (stereo not given in full)
CCOC(=O)CSc1nnc(CNC(=O)c2ccco2)n1-c1ccc(F)cc1
CCN(CC(=O)NCc1cccs1)c1nnnn1-c1ccccc1
Cc1ccc(F)cc1NC(=O)c1cccc(N(C)C)c1
O=C(NCc1cn2ccsc2n1)Nc1ccc(Cl)cc1
FC(F)(F)c1nnc2sc(-c3ccco3)nn12
COC(=O)c1cccc(NC(=O)CSc2nc(C)cc(=O)[nH]2)c1
N#CCC(=O)NC(=O)NCC1CC1
COc1ccccc1-c1cc(NCc2cccs2)ncn1
CCS(=O)(=O)N(C)[C@@H]1c2cc(C#N)ccc2OC(C)(C)[C@H]1O
COc1ccccc1CNc1ccnc(-c2c(C)noc2C)n1
Cc1ccc(Nc2cc(=O)n(C3CCCCC3)c(=O)[nH]2)cc1C
CCOC(=O)CN1C(=O)C(O)(CC(=O)c2ccccn2)c2ccccc21 (stereo not given)
CC(=O)OCC(=O)C1CCC2C3CCC4=CC(=O)CC[C@@]4(C)C3CC[C@]12C (stereo not given in full)
CC(=O)Nc1nc(C)c(Cc2ccccc2)c(=O)[nH]1
COCCn1c(=O)c(-c2ccc(OC)cc2)nc2cnc(Oc3cccc(Cl)c3)nc21
CCOC(=O)CN(C(=O)CN1CCOCC1)c1ccc(Br)cc1
CCc1ccc(NC(=O)CSc2nc3ccccc3c(=O)n2CCN2CCOCC2)cc1
Cc1nn2c3ccccc3nc2n(C)c1=O
Cc1cc(Nc2cccc(F)c2)n2ncnc2n1
CCOC(=O)N1CCC(Nc2c(NCCN3CCN(c4cccc(Cl)c4)CC3)c(=O)c2=O)CC1
COC(=O)[C@@]1(Cc2ccc(OC)cc2)[C@H]2c3cc(C(=O)N4CCCC4)n(Cc4ccc(OC(F)(F)F)cc4)c3C[C@H]2CN1C(=O)c1ccccc1
CCOC(=O)N1CCN(C(=O)CSc2ccc(Cl)cc2)CC1

Activity change, negative = inhibition, inactive:
O=C(O)c1nn(-c2ccc(Cl)cc2)c2c1C(=O)c1ccccc1C2=O -2.81% [at 11.4 µM]
O=C(O)c1cccc(S(=O)(=O)NCCO)c1 10% [at 11.4 µM]
CC[C@H](c1ccccc1)c1cc(C(C)(C)C)cc(C(C)(C)C)c1O -3.63% [at 11.4 µM]
